# Values joined by “and” are separate entries in the source; they are usually repeats but may differ in a detail not shown here. Identical values can stand only once. Records with an inconclusive call do not appear. Entries that show only a call come without a potency. Some compounds were tested as several samples or in several runs, with calls that do not always agree. Active and inactive are the calls of the source. Unless noted, calls follow the shape of the dose curve; as a rule, active = well fitted curve in the direction sought with a large enough effect in the repeat runs; inconclusive = weak or mixed curves; inactive = no such curve, though single readings can be large; an effect the other way counts as inactive or inconclusive.
# Tests used:
# [1] = qHTS assay to identify small molecule agonists of the estrogen receptor alpha (ER-alpha) signaling pathway in the presence of an antagonist - cell viability counter screen (AID 1259386);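 also: cells exposed to compounds for 22 h at 37 °C before the viability read; nearly all actives have a fitted effect of over 30% in size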; also: potency is read from the fitted curve at half-maximal effect
# Procedure, shortened: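 ICI-182,780 at 10.0nM final accompanies the compound titration (15 concentrations, 22hr, 37C) on VM7Luc4E2 cells. The CellTiter-Fluor fluorescence readout runs in the same wells as the luciferase assay.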
# [2] = molecular target: Progesterone receptor (Homo sapiens) (UniProt P06401); test: qHTS assay to identify small molecule agonists of the progesterone receptor (PR) signaling pathway (AID 1346784; calls by dose curve; also: nearly all actives have a fitted effect of over 30% in size; also: potency is read from the fitted curve at half-maximal effect)
# Procedure, shortened: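 Compounds were tested for PR agonism in HEK 293T cells bearing a beta-lactamase gene under UAS control. Treatment lasted 16 hr at 37C; signal came from fluorescence of a FRET substrate.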
# [3] = molecular target: Progesterone receptor (Homo sapiens) (UniProt P06401); test: qHTS assay to identify small molecule antagonists of the progesterone receptor (PR) signaling pathway (AID 1346795; active = well fitted inhibition curve with a large enough effect in the signal ratio in the repeat runs, not every such curve was filed as active; the % refers to the signal ratio; also: potency is read from the fitted curve at half-maximal effect)
# Procedure, shortened: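 In HEK293T cells bearing the PR-UAS-bla reporter, compound effects on promegestone-driven (1 nM) beta-lactamase expression are assessed after 16 hr using a fluorescent FRET substrate incubated 2 hr at room temperature.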
# [4] = qHTS assay to identify small molecule antagonists of the progesterone receptor (PR) signaling pathway - cell viability counter screen (AID 1346798); also: nearly all actives have a fitted effect of over 50% in size; also: potency is read from the fitted curve at half-maximal effect
# Procedure, shortened: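 Following a 4 hr attachment, PR-UAS-bla HEK293T cells in charcoal-stripped FBS medium were exposed to compounds with R5020 for 16 hr; CellTiter-Glo was added and luminescence read after 30 min at room temperature.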
# [5] = qHTS assay to identify small molecule agonists of the progesterone receptor (PR) signaling pathway - cell viability counter screen (AID 1346799; calls by dose curve; also: nearly all actives have a fitted effect of over 45% in size; also: potency is read from the fitted curve at half-maximal effect)
# Procedure, shortened: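 Here, 3,000 PR-UAS-bla HEK293T cells per well were treated with compounds for 16 hr after a 6 hr preincubation at 37C and 5% CO2; cell viability is the CellTiter-Glo luminescence signal.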
# [6] = qHTS assay to identify small molecule antagonists of the TGF-beta/Smad signaling pathway - cell viability counter screen (AID 1346824); also: nearly all actives have a fitted effect of over 50% in size; also: potency is read from the fitted curve at half-maximal effect
# Procedure, shortened: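 Cytotoxicity counter-screen run in the same wells as the beta-lactamase Smad reporter read: CellTiter-Glo luminescence after 30 min at room temperature. HEK 293T SBE-bla cells had 5 hr compound exposure at 37 C with TGF-beta1 (0.25 ng/mL stock).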
# [7] = qHTS assay to identify small molecule agonists of the TGF-beta/Smad signaling pathway - cell viability counter screen (AID 1346829); also: nearly all actives have a fitted effect of over 45% in size; also: potency is read from the fitted curve at half-maximal effect
# Procedure, shortened: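 Compound-treated SBE-bla HEK 293T cells (5 hr, 37 C) were assessed for viability with CellTiter-Glo in parallel with the reporter read.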
# [8] = qHTS assay to identify small molecule agonists of the TGF-beta/Smad signaling pathway (AID 1346859; active = well fitted activation curve with a large enough effect in the signal ratio in the repeat runs, not every such curve was filed as active; the % refers to the signal ratio; also: series mostly up to about 77 µM)
# Procedure, shortened: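 Each well held 4,000 SBE-bla HEK 293T cells incubated overnight before compound addition; 5 hr later the cleavable FRET substrate went on for 2 hr at room temperature, and fluorescence was read at two emissions.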
# [9] = molecular target: Thyrotropin-releasing hormone receptor (Homo sapiens) (UniProt P34981); test: qHTS assay to identify small molecule antagonists of the thyrotropin-releasing hormone receptor (TRHR) signaling pathway (AID 1346877; active = well fitted inhibition curve with a large enough effect in the repeat runs, not every such curve was filed as active; also: series mostly up to about 51 µM)
# Procedure, shortened: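 Screening used HEK293 cells engineered with TRHR, with a brief 5 min room-temperature compound exposure preceding addition of TRH to 1 nM. The read-out was kinetic calcium-dye fluorescence, concentration-response from 15 doses in triplicate.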
# [10] = molecular target: Thyrotropin-releasing hormone receptor (Homo sapiens) (UniProt P34981); test: qHTS assay to identify small molecule agonists of the thyrotropin-releasing hormone receptor (TRHR) signaling pathway (AID 1346891; calls by dose curve; also: series mostly up to about 58 µM)
# Procedure, shortened: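 Screening of agonists relied on calcium signalling in HEK293 cells expressing human TRHR: dye loading 2 h at 37 °C preceded compound addition and a 3-min fluorescence time course.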
# Chain of Thyrotropin-releasing hormone receptor (Homo sapiens) (P34981 whole entry, looked up): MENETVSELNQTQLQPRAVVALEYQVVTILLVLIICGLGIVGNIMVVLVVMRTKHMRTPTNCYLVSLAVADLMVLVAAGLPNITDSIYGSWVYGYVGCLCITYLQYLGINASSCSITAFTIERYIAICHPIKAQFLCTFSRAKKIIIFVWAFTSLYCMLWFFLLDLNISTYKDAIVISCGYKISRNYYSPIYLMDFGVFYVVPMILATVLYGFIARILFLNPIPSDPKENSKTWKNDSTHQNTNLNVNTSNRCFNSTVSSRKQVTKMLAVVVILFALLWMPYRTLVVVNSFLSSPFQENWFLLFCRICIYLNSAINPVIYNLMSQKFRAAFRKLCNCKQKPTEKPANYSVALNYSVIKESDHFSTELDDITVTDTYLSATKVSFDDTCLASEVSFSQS
# Chain of Progesterone receptor (Homo sapiens) (P06401 whole entry, looked up): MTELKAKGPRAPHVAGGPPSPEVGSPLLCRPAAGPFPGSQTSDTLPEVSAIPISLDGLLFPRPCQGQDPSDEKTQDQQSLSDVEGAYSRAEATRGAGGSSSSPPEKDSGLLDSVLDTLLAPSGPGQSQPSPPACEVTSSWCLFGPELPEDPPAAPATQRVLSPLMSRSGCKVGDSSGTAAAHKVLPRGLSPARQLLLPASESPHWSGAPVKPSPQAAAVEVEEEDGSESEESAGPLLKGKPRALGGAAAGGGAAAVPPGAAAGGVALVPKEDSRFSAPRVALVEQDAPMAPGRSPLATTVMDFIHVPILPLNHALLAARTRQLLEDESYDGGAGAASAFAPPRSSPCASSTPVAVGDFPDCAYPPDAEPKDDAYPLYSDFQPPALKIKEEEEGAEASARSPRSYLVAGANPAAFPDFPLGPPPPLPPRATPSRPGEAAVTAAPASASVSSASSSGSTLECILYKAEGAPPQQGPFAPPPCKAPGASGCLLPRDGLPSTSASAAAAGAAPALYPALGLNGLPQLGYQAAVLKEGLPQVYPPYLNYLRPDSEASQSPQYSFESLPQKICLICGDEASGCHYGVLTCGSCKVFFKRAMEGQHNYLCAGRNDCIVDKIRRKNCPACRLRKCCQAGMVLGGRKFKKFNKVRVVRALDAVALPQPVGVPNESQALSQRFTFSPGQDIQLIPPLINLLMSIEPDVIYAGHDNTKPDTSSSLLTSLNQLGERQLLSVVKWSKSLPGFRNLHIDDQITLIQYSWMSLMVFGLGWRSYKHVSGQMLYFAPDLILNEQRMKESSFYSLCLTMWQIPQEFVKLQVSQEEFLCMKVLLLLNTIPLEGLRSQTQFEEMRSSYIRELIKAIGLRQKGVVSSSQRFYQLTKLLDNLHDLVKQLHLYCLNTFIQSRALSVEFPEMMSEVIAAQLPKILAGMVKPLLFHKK
Structure (SMILES),Potency [1],Potency [2],Potency [3],Potency [4],Potency [5],Potency [6],Potency [7],outcome [8],Potency [9],Potency [10]
CC(=O)C(=O)O,inactive,inactive,inactive,inactive,inactive and 34.4 µM (active),inactive,inactive,–,–,–
CCN(CC)C(=O)c1cccc(C)c1,inactive,inactive,inactive,inactive,inactive,inactive,inactive,–,–,–
Cc1c(C(=O)O)c(O)cc2c1C(=O)c1c(O)c([C@@H]3O[C@H](CO)[C@@H](O)[C@H](O)[C@H]3O)c(O)c(O)c1C2=O,26.6 µM (active) and 15.4 µM (active) and 13.3 µM (active),inactive,inactive,inactive,inactive,inactive,inactive,inactive,inactive,inactive
C1CCC(C(CC2CCCCN2)C2CCCCC2)CC1 (configuration not stated),inactive,inactive,29.8 µM (active),26.6 µM (active),23.7 µM (active),26.8 µM (active),26.8 µM (active),–,–,–
CN1[C@@H]2CC(OC(=O)[C@H](CO)c3ccccc3)C[C@H]1[C@@H]1O[C@@H]12 (some centres not stated),inactive,inactive,inactive,inactive,inactive,inactive,inactive,inactive,–,–
CN(C)CCOC(C)(c1ccccc1)c1ccccn1 (configuration not stated),inactive,inactive,inactive,inactive,inactive,inactive,inactive,–,–,–
CCCC[P+](CCCC)(CCCC)CCCC,inactive,inactive,inactive,inactive,inactive,inactive,inactive,–,–,–
CC(=O)Nc1c(I)c(NC(C)=O)c(I)c(C(=O)O)c1I,inactive,inactive,inactive,inactive,inactive,inactive,inactive,inactive,–,–
Cc1cc(C)nc(NS(=O)(=O)c2ccc(N)cc2)n1,inactive,inactive,inactive,inactive,inactive,inactive,inactive,inactive,inactive,inactive
Nc1c(N=Nc2ccc(-c3ccc(N=Nc4cc(S(=O)(=O)O)c5ccccc5c4N)cc3)cc2)cc(S(=O)(=O)O)c2ccccc12,17.2 µM (active),inactive,inactive,inactive,inactive,inactive,inactive,inactive,–,–
O=c1[nH]cnc2c1ncn2[C@H]1CC[C@@H](CO)O1,inactive,inactive,inactive,inactive,inactive,inactive,inactive,inactive,–,–
Cc1ccc(S(=O)(=O)O)cc1,inactive,inactive,inactive,inactive,inactive,inactive,inactive,–,–,–
Cc1cn([C@H]2C=C[C@@H](CO)O2)c(=O)[nH]c1=O,inactive,inactive,inactive,inactive,inactive,inactive,inactive,inactive,–,–
COc1ccc(CN(CCN(C)C)c2ccccn2)cc1,inactive,inactive,inactive,inactive,42.8 µM (active) and 28.2 µM (active) and inactive,inactive,inactive,inactive,inactive,inactive
CN(C)CCOC(c1ccccc1)c1ccccc1,inactive,inactive,inactive,inactive,inactive,inactive,inactive,inactive,inactive,inactive
CN1CCC[C@H]1c1cccnc1,inactive,inactive,inactive,inactive,inactive,inactive,inactive,inactive,inactive,inactive
CC(=O)CC(c1ccccc1)c1c(O)c2ccccc2oc1=O (configuration not stated),inactive,inactive,inactive,inactive,inactive,inactive,inactive,–,–,–
C/C=C/C=C/C(=O)O,inactive,inactive,inactive,inactive,inactive,inactive,inactive,inactive,inactive,inactive
O=C1O[C@H]([C@@H](O)CO)C(O)=C1O,inactive,inactive,inactive,inactive,inactive,inactive,inactive,inactive,–,–
O=C1NC(=O)C(c2ccccc2)(c2ccccc2)N1,inactive,inactive,inactive,inactive,inactive,inactive,inactive,inactive,inactive,inactive
CC1(C)S[C@@H]2[C@H](NC(=O)[C@H](N)c3ccccc3)C(=O)N2[C@H]1C(=O)O,inactive,inactive,inactive,inactive,inactive,inactive,inactive,inactive,–,–
O=C(O)c1ccccc1,inactive,inactive and 596 nM (active),inactive,inactive,inactive,inactive,inactive,–,–,–
NS(=O)(=O)O,inactive,inactive,inactive,inactive,inactive,inactive,inactive,inactive,–,–
O=C1c2c(O)cccc2Cc2cccc(O)c21,inactive,inactive,inactive,inactive,inactive,inactive,inactive,–,–,–

# From PubChem BioAssay (Tox21)
